Source: PubChem BioAssay (NCI)
Where “and” joins values, the source holds several entries; their conditions need not be identical. Equal values may be shown once. This is part of a sample that, as a whole, favours compounds with a hit. Of some 83,000 tested, about 20% had one in any assay.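 Each cell line was grown in a 96-well plate and treated with one concentration of compound for 48 hours. Values below 10 were considered active.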 Calls of active or inactive are those of the source.

System: MCF7 breast
Assay: NCI-60 one-dose screen, 48 h (100 = growth as untreated, 0 = no growth, -100 = all killed)
Conditions: 10 µM unless noted

Structure (SMILES) | growth
COc1ccc(N=C(C)C(C)=Nc2ccc(OC)cc2)cc1 | 38.9% [100 µM] (inactive) and 11.1% [100 µM] (inactive)
COC(=O)C(=O)C(C(=O)C(=O)Nc1nc2ccc(C)cc2s1)c1nc2ccc([N+](=O)[O-])cc2[nH]c1=O (centres undefined) | 60.3% [100 µM] (inactive) and 57.7% [100 µM] (inactive)
CC(C)=CC(O)C/C(C)=C/CC/C(C)=C/CCC1(C)C(CCCO)/C(=C(/C)C=O)CCC1(C)O (centres undefined) | -22.6% [100 µM] (active) and -6.67% [100 µM] (active)
CCCCCCCCCC(=O)CC(=O)c1c(O)cc(O)cc1O | -63.3% [75 µM] (active) and -13.9% [75 µM] (active)
Cc1ccc(NC2=N/C(=C/c3ccccc3)C(Cl)=N2)cc1 | 71.3% [100 µM] (inactive) and 75.4% [100 µM] (inactive)
CCCCCCCCCC(O)CC(=O)c1c(O)cccc1O (centres undefined) | -63.9% [100 µM] (active) and -46.7% [100 µM] (active)
COC(=O)C(=O)C(C(=O)C(=O)Nc1ccccc1OC)c1nc2ccc([N+](=O)[O-])cc2[nH]c1=O (centres undefined) | 43% [100 µM] (inactive) and 41.8% [100 µM] (inactive)
COC(=O)c1cc(C#N)[nH]c1-c1ccsc1 | 9.03% [100 µM] (active) and -89.1% [100 µM] (active)
COc1ccc2cc1Oc1ccc(cc1)CC1c3cc(OC)c(cc3CCN1C)Oc1c(OC)c(OC)cc3c1C(C2)N(C)CC3 (centres undefined) | 24.7% [75 µM] (inactive) and -97.6% [75 µM] (active)
CCCCC1C(=O)N(c2ccc(S(=O)(=O)Nc3ccccn3)cc2)N(c2ccc(O)c(C(=O)O)c2)C1=O (centres undefined) | 121% [100 µM] (inactive) and 87.3% [100 µM] (inactive)
CCn1c2c(c3ccccc3c1=O)C(=O)c1ccccc1-2 | 71.7% [100 µM] (inactive) and 21% [100 µM] (inactive)
COc1ccc(-c2coc3c4c(ccc3c2=O)OCO4)cc1OC | 53.7% [100 µM] (inactive) and 32.9% [100 µM] (inactive)
CC(=N/N=C/c1ccccn1)/C(C)=N/N=C(C)/C(C)=N/N=C(C)/C(C)=N/N=C(C)/C(C)=N\N=C\c1ccccn1 | 84.9% [100 µM] (inactive) and 89.9% [100 µM] (inactive)
C=C1C(=O)O[C@@H]2C[C@@]3(C)CC(=O)C=C(C)[C@@H]3C[C@H]12 | -74.2% [100 µM] (active) and -78.3% [100 µM] (active)
O[C@H]1[C@H](O)[C@@H](Cn2nnc(-c3ccccc3)c2-c2ccccc2)OCO[C@@H]1Cn1nnc(-c2ccccc2)c1-c1ccccc1 | -62.6% [100 µM] (active)
COC(=O)C(/C(=N/NC(N)=O)C(=O)Nc1ccc(C)cc1)c1nc2ccc([N+](=O)[O-])cc2[nH]c1=O (centres undefined) | 68.7% [100 µM] (inactive) and 41.2% [100 µM] (inactive)
N#Cc1nc(C(F)(F)F)oc1N | 66.3% [100 µM] (inactive) and 98.4% [100 µM] (inactive)
N/N=C(\C(=O)Nc1ccc([N+](=O)[O-])cc1)C(C1=Nc2cc([N+](=O)[O-])ccc2NC1)[N+](=O)[O-] (centres undefined) | 45.9% [100 µM] (inactive) and 33.8% [100 µM] (inactive)
CCO/C=N\C1=C(C#N)SC2=N/C(=C\c3ccc(OC)cc3)C(=O)N21 | 59.2% [100 µM] (inactive) and 48.6% [100 µM] (inactive)
O=C1NC(N/N=C\c2ccccc2)=N/C1=C/c1ccc(Cl)cc1 | -66.3% [100 µM] (active) and 14% [100 µM] (inactive)
COc1ccc(OC)c(N(CN2C(=O)CCC2C(=O)O)C(C)=O)c1 (centres undefined) | 86% [100 µM] (inactive) and 95.9% [100 µM] (inactive)
CC(C)=CCc1cc(C2COc3cc4c(c(O)c3C2=O)C=CC(C)(C)O4)c(O)cc1O (centres undefined) | -75.7% [100 µM] (active) and -83.3% [100 µM] (active)
CC(C)C1OC(N)=C(C#N)C1(C#N)C#N (centres undefined) | 12.9% [100 µM] (inactive) and 2.2% [100 µM] (active)
Cc1cc(S(=O)(=O)O)c(NC(=O)c2oc3cc(O)ccc3c(=O)c2C)cc1Cl | 100% [100 µM] (inactive) and 86.3% [100 µM] (inactive)
C[C@@H]1CC[C@H]2C(C)(C)[C@H]3C[C@@]12CC[C@@]3(C)O | 93.1% [100 µM] (inactive) and -100% [100 µM] (active)
C=CC(COC(=O)C(C)(C)OC(C)=O)c1ccc(OC(=O)C(C)C)c(OC)c1 (centres undefined) | -68.4% [100 µM] (active) and -69% [100 µM] (active)
C=CCNC1=C2C[C@@H](C)C[C@@H](OC)[C@@H](OC(=O)CCCN)[C@H](C)/C=C(\C)[C@@H](OC(N)=O)[C@H](OC)/C=C\C=C(/C)C(=O)NC(=CC1=O)C2=O | -82% [100 µM] (active) and -94.9% [100 µM] (active)
CCOc1cc2c(cc1O)/C(=N/NS(=O)(=O)c1ccc(C)cc1)C[C@@H]1[C@@H]2CC[C@]2(C)[C@@H](O)CC[C@@H]12 | -3.96% [100 µM] (active)
Cc1ccc(/C=N/Nc2cnccn2)s1 | 14.7% [100 µM] (inactive) and 4.18% [100 µM] (active)
